# Test results published in the supplement of paper PMC7411054.
# Tests used:
# Experiment in all cases: lowest phenotypically active concentration; higher = less potent
# Settings in all cases: treatment time: 24 h
# HepG2-CANX-COX4 = system: HepG2-CANX-COX4
# In short: (§1)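 Four wells per concentration (0.3, 1, 3 or 9 µM) were treated for 24 h in each of fifteen gene-edited reporter lines from A549, HepG2 and WPMY1 cells, then imaged live. After normalising live-cell features to solvent control wells, deviation was defined as ≥3 of 4 wells lying past the 95th percentile of control Euclidean distances. Reproducibility was defined as a median replicate Pearson correlation above the 95th percentile of non-replicates. Both had to hold for phenotypic activity.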
# HepG2-GM130-SQSTM1 = system: HepG2-GM130-SQSTM1
# In short: as §1
# HepG2-TP53BP1-CLTA = system: HepG2-TP53BP1-CLTA
# In short: as §1
# HepG2-TUBA1B-RELA = system: HepG2-TUBA1B-RELA
# In short: as §1
# WPMY1-ACTB-RAB5A = system: WPMY1-ACTB-RAB5A
# In short: as §1
# WPMY1-TUBA1B-RELA = system: WPMY1-TUBA1B-RELA
# In short: as §1
# WPMY1-TP53BP1-CLTA = system: WPMY1-TP53BP1-CLTA
# In short: as §1
# A549-TP53BP1-CLTA = system: A549-TP53BP1-CLTA
# In short: as §1
# WPMY1-CANX-COX4 = system: WPMY1-CANX-COX4
# In short: as §1
# A549-CANX-COX4 = system: A549-CANX-COX4
# In short: as §1
compound,measurement,setting,value
COc1ccc(CCc2nc3cc(-c4c(C)noc4C)ccc3n2C[C@H](C)N2CCOCC2)cc1Cl,lowest phenotypically active concentration,HepG2-CANX-COX4,9 µM
same,lowest phenotypically active concentration,HepG2-GM130-SQSTM1,9 µM
same,lowest phenotypically active concentration,HepG2-TP53BP1-CLTA,9 µM
same,lowest phenotypically active concentration,HepG2-TUBA1B-RELA,9 µM
same,lowest phenotypically active concentration,WPMY1-ACTB-RAB5A,9 µM
same,lowest phenotypically active concentration,WPMY1-TUBA1B-RELA,9 µM
CC(C)(C)c1ccc(C(O)CCCN2CCC(C(O)(c3ccccc3)c3ccccc3)CC2)cc1 (stereo unspecified) [terfenadine],lowest phenotypically active concentration,HepG2-TUBA1B-RELA,1 µM
same,lowest phenotypically active concentration,WPMY1-TUBA1B-RELA,3 µM
COc1ccccc1C(=O)Nc1cc2c(cc1N1CCCC1)n(C)c(=O)n2C,lowest phenotypically active concentration,WPMY1-ACTB-RAB5A,9 µM
Nc1ncnc2c1c(-c1ccc(Oc3ccccc3)cc1)nn2C1CCCC1,lowest phenotypically active concentration,WPMY1-TP53BP1-CLTA,3 µM
O=C(Nc1ccc(CN2CCOCC2)cc1)c1ccc(-c2cccc(Cl)c2)o1,lowest phenotypically active concentration,HepG2-TUBA1B-RELA,9 µM
CCN1/C(=C/C(C)=O)Sc2ccc(O)cc21,lowest phenotypically active concentration,A549-TP53BP1-CLTA,9 µM
same,lowest phenotypically active concentration,WPMY1-ACTB-RAB5A,9 µM
same,lowest phenotypically active concentration,WPMY1-TP53BP1-CLTA,9 µM
O=C(CCCCCCC(=O)Nc1ccc([C@H]2O[C@@H](CSc3nc(-c4ccccc4)c(-c4ccccc4)o3)C[C@@H](c3ccc(CO)cc3)O2)cc1)NO [Tubacin],lowest phenotypically active concentration,WPMY1-ACTB-RAB5A,9 µM
same,lowest phenotypically active concentration,WPMY1-CANX-COX4,9 µM
same,lowest phenotypically active concentration,WPMY1-TP53BP1-CLTA,9 µM
same,lowest phenotypically active concentration,WPMY1-TUBA1B-RELA,9 µM
CC[C@H](Nc1ncnc2[nH]cnc12)c1nc2cccc(F)c2c(=O)n1-c1ccccc1 [idelalisib],lowest phenotypically active concentration,WPMY1-ACTB-RAB5A,9 µM
Cc1cccc(-c2n[nH]cc2-c2ccc(F)c(-c3cnn(CCO)c3)c2)n1,lowest phenotypically active concentration,HepG2-CANX-COX4,9 µM
same,lowest phenotypically active concentration,HepG2-TP53BP1-CLTA,9 µM
same,lowest phenotypically active concentration,WPMY1-ACTB-RAB5A,9 µM
same,lowest phenotypically active concentration,WPMY1-CANX-COX4,9 µM
same,lowest phenotypically active concentration,WPMY1-TP53BP1-CLTA,9 µM
same,lowest phenotypically active concentration,WPMY1-TUBA1B-RELA,9 µM
C[C@@H]1CCN(C(=O)CC#N)C[C@@H]1N(C)c1ncnc2[nH]ccc12,lowest phenotypically active concentration,HepG2-CANX-COX4,9 µM
same,lowest phenotypically active concentration,HepG2-GM130-SQSTM1,9 µM
same,lowest phenotypically active concentration,HepG2-TP53BP1-CLTA,9 µM
Cc1cccc(-c2nn(C(=S)Nc3ccccc3)cc2-c2ccnc3ccccc23)n1,lowest phenotypically active concentration,A549-CANX-COX4,9 µM
same,lowest phenotypically active concentration,HepG2-CANX-COX4,3 µM
same,lowest phenotypically active concentration,HepG2-GM130-SQSTM1,9 µM
same,lowest phenotypically active concentration,HepG2-TP53BP1-CLTA,9 µM
same,lowest phenotypically active concentration,HepG2-TUBA1B-RELA,9 µM
same,lowest phenotypically active concentration,WPMY1-ACTB-RAB5A,9 µM
same,lowest phenotypically active concentration,WPMY1-CANX-COX4,9 µM
same,lowest phenotypically active concentration,WPMY1-TP53BP1-CLTA,1 µM
same,lowest phenotypically active concentration,WPMY1-TUBA1B-RELA,9 µM
O=C1NCCCc2c1oc1ccc(O)cc21,lowest phenotypically active concentration,HepG2-CANX-COX4,9 µM
same,lowest phenotypically active concentration,HepG2-TUBA1B-RELA,9 µM
same,lowest phenotypically active concentration,WPMY1-ACTB-RAB5A,9 µM
same,lowest phenotypically active concentration,WPMY1-TUBA1B-RELA,9 µM
